Reference: PubChem BioAssay (NCI)
About 83,000 compounds went through this panel and 20% of them were active in at least one assay; those are over-represented in the sample as a whole.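 The endpoint reported here, percent growth, reads 100 for growth as untreated, 0 for no net growth and -100 for all cells dead.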 Calls of active or inactive are those of the source. Rule for the calls: active = growth percent below 10; inactive = the rest.

Test system: 786-0 renal
Test: NCI-60 one-dose screen, 48 h (100 = growth as untreated, 0 = no growth, -100 = all killed)
Settings: 10 µM unless noted

SMILES	growth
Cc1nc2sc(C(=O)Nc3cccc(Cl)c3C)c(N)c2cc1C(=O)/C=C/c1ccccc1	-51.1% (active)
CN1CCN(Cc2ccc(NC(=O)c3cncc(C#Cc4cnc(N)cc4C#N)c3)cc2C(F)(F)F)CC1	24.9% (inactive)
c1cc(OCCN2CCCC2)ccc1CNc1ccc2nc(CCC3CCCCC3)[nH]c2c1	-60.1% (active)
CCN(CC)CCOc1ccc2c(-c3ccccc3)c(-c3ccc(OC)cc3)c(=O)oc2c1	65.9% (inactive)
O=C1/C(=C/c2c[nH]c(=O)[nH]c2=O)SC(=S)N1Cc1ccccc1	100% (inactive)
CCN(CC)CCCNc1cc(OC)c(OC)c2cccnc12	43.4% (inactive)
COc1cc(Cc2cc(OC)c(O)c(OC)c2)cc(OC)c1O	107% (inactive)
CSc1ccc(N2C(=N)C(=S)N(c3ccc(C)cc3)C2=O)cc1	91.5% (inactive)
CCOC(=O)/C(=C(/C)NCC(C)C)c1cc(O)c(O)c2c(C)cc(=O)[nH]c12	47.4% (inactive)
C/C(=C(\c1ccc(OCCN2CCCCCC2)cc1)c1ccc(OC(=O)c2ccccc2)cc1)c1ccc(Cl)cc1	21.8% (inactive)
COCCn1cc(-c2csc(-c3c[nH]c4ccc(F)cc34)n2)c2cccnc21	40.4% (inactive)
Cc1ccc2cnc(N)c(C#Cc3cc(C(=O)Nc4ccc(CN5CCN(C)CC5)c(C(F)(F)F)c4)cnc3C)c2c1	-82.8% (active)
O=C(NNc1nc2cc(F)ccc2n2c(CN3CCOCC3)ccc12)c1ccccc1	6.29% (active)
COc1ccc(-c2nc(SCC(=O)Nc3nc4ccc(C)cc4s3)[nH]c(=O)c2C#N)cc1OC	105% (inactive)
CCOC(=O)c1ccc[nH]1	93.1% (inactive)
COc1cc(Cc2cc(-c3ccccc3)nn(Cc3ccccc3)c2=O)cc(OC)c1OC	49.9% (inactive)
O=C(Nc1ccc(Nc2ccncc2)cc1)c1ccc(Nc2ccnc3ccc([N+](=O)[O-])cc23)cc1	99.2% (inactive)
C[C@H]1[C@H](C)CC[C@]2(C(=O)NCCNCCN)CC[C@]3(C)C(=CC[C@@H]4[C@@]5(C)CCC(=O)C(C)(C)[C@@H]5CC[C@]43C)[C@H]12	80.7% (inactive)
COc1ccc(C/C(C)=C(\c2ccc(Cl)cc2)c2ccc(OCCN3CCCC3)cc2)cc1	83.7% (inactive)
CCOc1ccc(NC(=O)Nc2ccc(OCC)cc2)cc1	108% (inactive)

SMILES	growth
Cc1ccc(NC(=O)c2cc3ccccc3cc2O)c(C)c1	84.7% (inactive)
COC(=O)c1c2c(c[n+]([O-])c1C)C(=O)C=C(NCc1ccccc1)C2=O	-69% (active)
C=C1C(=O)O[C@H]2[C@H]1CC/C(CNC(=O)Cc1c[nH]c3ccccc13)=C\CC[C@@]1(C)O[C@@H]21	-36.4% (active)
C#CCOc1ccc2nc(CCl)c(Cl)c(Nc3cccc(C(F)(F)F)c3)c2c1	76% (inactive)
O=C1/C(=C/c2cccc(Br)c2)COc2ccc(O)cc21	50% (inactive)
CCN(CC)CCOc1ccc(/C(=C(\C)Cc2ccc(OC)cc2)c2ccc(OC(=O)NCc3ccccc3)cc2)cc1	56.7% (inactive)
O=C(CCCCCCCC(=O)N1CCCCC1)N1CCCCC1	105% (inactive)
Cc1ccc(-c2nc(SCC(=O)N3CCN(c4cc5c(cc4F)c(=O)c(C(=O)O)cn5C4CC4)CC3)nc(Cl)c2C#N)cc1	97.8% (inactive)
CSc1ccc2c3c(n(C[C@H](O)CO)c(=O)c2c1)-c1ccccc1C3=O	27% (inactive)
Cc1cn(C)cn1	97.9% (inactive)
C#Cc1cccc(Nc2ncnc3cc(NC(=O)CCl)ccc23)c1	-79.3% (active)
O=S(=O)(NCCNc1nccc(-c2c(-c3ccc(F)c(O)c3)nc3sccn23)n1)c1ccc(Cl)cc1	38.3% (inactive)
COc1ccc(C(O)c2cc3c(N)c(C(=O)Nc4cccc5ccccc45)sc3nc2C)cc1 (stereo not given)	16.2% (inactive)
O=C(Nc1cc(Cl)ccc1O)c1ccccc1Nc1ccnc(C(F)(F)F)c1	57.9% (inactive)
COc1ccc(/C=C2\c3cc(OC)c(OC)c(OC)c3CC[C@@H]2O)cc1F	34.7% (inactive)
CCN(CC)C(=O)C1=C(C)NC(=O)NC1c1ccc2c(c1)OCO2 (stereo not given)	106% (inactive)
COc1ccc(C=Nc2c(C(=O)Nc3cccc(Cl)c3C)sc3nc(C)c(C(=O)/C=C/c4ccc(OC)cc4)cc23)cc1	21.5% (inactive)
CC(C)(C)c1ccc(S(=O)(=O)Oc2ccc(-c3sc4cc(OS(=O)(=O)c5ccc(C(C)(C)C)cc5)ccc4c3C(=O)c3ccc(OCCN4CCCCC4)cc3)cc2)cc1	89% (inactive)
COc1cc(/C=C/c2cc(/C=C/c3ccc(O)c(OC)c3)n(C(=O)Nc3ccc(Cl)cc3)n2)ccc1O	-2.2% (active)
O=c1cc(CP(=O)(O)O)c2cc(O)c(-c3ccccc3)cc2o1	104% (inactive)
